# Assay results from PMC4336329 (PLoS ONE, 2015).
# About 14,000 (4.5%) of roughly 310,000 compounds showed an effect of 50% or more. Effects have a minus sign here. The sample holds strong results, similar compounds and a random draw of the others, so the mix is not that of the screen.
# Target: human ether-à-go-go-related gene (hERG) potassium channel (human, UniProt Q12809)
# Assay: primary screen, population patch clamp on CHO cells stably expressing hERG; higher = less effect of the substance
# 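Further: peak tail current of the secondary pulse compared with the same well before compound.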
# human ether-à-go-go-related gene (hERG) potassium channel, sequence (Q12809 whole entry, looked up): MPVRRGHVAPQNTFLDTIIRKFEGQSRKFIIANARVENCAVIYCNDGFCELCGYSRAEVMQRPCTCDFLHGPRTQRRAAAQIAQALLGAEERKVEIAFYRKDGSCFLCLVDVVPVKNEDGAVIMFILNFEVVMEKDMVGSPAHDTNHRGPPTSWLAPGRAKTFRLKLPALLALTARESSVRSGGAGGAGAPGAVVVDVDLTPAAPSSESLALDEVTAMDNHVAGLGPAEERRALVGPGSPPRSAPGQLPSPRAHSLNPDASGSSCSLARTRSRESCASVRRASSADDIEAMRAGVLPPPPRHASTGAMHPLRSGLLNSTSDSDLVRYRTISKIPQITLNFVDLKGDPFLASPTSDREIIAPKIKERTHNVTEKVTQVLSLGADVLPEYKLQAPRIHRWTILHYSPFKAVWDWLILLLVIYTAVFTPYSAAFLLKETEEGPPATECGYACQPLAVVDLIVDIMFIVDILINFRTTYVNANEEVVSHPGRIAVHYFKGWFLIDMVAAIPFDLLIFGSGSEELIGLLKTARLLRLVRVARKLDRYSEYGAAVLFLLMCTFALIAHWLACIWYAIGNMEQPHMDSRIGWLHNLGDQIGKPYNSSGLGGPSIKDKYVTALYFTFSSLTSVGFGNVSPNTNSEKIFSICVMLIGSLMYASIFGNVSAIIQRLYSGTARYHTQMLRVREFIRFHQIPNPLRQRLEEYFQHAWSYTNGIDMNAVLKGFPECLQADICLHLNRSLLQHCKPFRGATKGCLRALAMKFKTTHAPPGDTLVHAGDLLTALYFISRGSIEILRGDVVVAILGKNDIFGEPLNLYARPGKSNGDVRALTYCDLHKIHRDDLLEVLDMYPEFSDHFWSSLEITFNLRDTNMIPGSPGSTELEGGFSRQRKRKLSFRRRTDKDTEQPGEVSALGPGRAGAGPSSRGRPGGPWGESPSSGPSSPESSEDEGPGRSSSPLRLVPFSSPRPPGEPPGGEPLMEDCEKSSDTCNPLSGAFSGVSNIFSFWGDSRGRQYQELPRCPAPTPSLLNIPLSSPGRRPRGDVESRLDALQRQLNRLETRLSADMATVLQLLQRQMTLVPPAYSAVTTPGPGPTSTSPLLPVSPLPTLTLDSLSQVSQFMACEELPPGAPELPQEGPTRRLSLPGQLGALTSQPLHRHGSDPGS
row,Structure (SMILES),"hERG current change (%, negative = inhibition) at 10uM [%]"
1,Cc1ccccc1NC(=O)CSc1ccncc1,-1.94
2,COC(=O)[C@@H]1CCCN1C(=O)CCc1nnc(C2CCCCC2)o1,6.94
3,Cc1cc(=S)c2cccc(C)c2[nH]1,9.4
4,Cc1cccc(C(=O)NCCCNC(=O)c2cccc(C)c2)c1,-3.67
5,O=C1CC(c2ccccc2)CC(O)=C1C=NCCN1CCNCC1 (centres unmarked),9.28
6,O=C(Cn1cnc([N+](=O)[O-])c1)Nc1ccccc1C(F)(F)F,-14.3
7,NC(=O)COC(=O)c1c2c(nc3ccccc13)CCCCC2,-23.2
8,CC1CCN(CCc2nc3cc(NC(=O)COc4ccc([N+](=O)[O-])cc4)ccc3n2C)CC1,-68.4
9,CC(C)N1CCN(Cc2ccccc2-c2ccco2)CC1CCO (centres unmarked),-35.3
10,Cc1ccc(NC(=O)CN(C)C(=O)COC(=O)COc2ccc(C#N)cc2)cc1,-24.2
11,O=C1CSC(=S)N1c1cccnc1,-7.65
12,Cc1cc(Cl)ccc1OCCCC(=O)NCc1ccncc1,-44.4
13,O=C(c1cc2ccccc2oc1=O)N(Cc1ccco1)Cc1cccs1,-58.3
14,Cc1ccc(C(=O)N(Cc2sccc2C)C2CCS(=O)(=O)C2)cc1 (centres unmarked),-28.2
15,Cc1ccc(C(=O)NNC(=O)C2CCN(c3nc(C)cc(C)n3)CC2)cc1,4.83
16,Cc1nc(NCCCn2ccnc2)c2ccccc2n1.Cl,3.46
17,COCCN(C(=O)Nc1ccccc1OC)c1nc2ccccc2s1,19.9
18,COc1cc(O)c(C(CCN2CCCC2)c2ccc3c(c2)OCO3)c(OC)c1 (centres unmarked),-72.5
19,Cc1ccc(N2C(=O)CC(NCc3ccc4c(c3)OCO4)C2=O)cc1Cl (centres unmarked),-54.8
20,CSc1nc(N(C)NC(=O)c2ccc(Cl)cc2)c2ccccc2n1,2.16
21,CCOC(=O)CSc1nnc2n1C(C)(C)Cc1ccccc1-2,-4.66
22,Cc1ccccc1NC(=O)CSc1nc(N)c(C#N)cc1C#N,0.675
23,Cc1cc(OC(C)C(=O)NCCCn2ccnc2)c2c(C)c(C)c(=O)oc2c1 (centres unmarked),-76.7
24,O=C1C2(c3ccccc3)CN(CCO)CC1(c1ccccc1)CN(CCO)C2,-10.6
25,N#Cc1ccc(NC(=O)CNc2cc(S(=O)(=O)N3CCOCC3)ccc2NCC2CCCO2)cc1 (centres unmarked),-70
26,O=C(CSc1nc(-c2ccc(Cl)cc2)[nH]c(=O)n1)Nc1cccc(Cl)c1,22.3
27,COc1ccc(C(=O)CN2CCN(S(=O)(=O)c3cccc([N+](=O)[O-])c3)CC2)cc1OC,-5.28

row,Structure (SMILES),"hERG current change (%, negative = inhibition) at 10uM [%]"
1,CCC(C)(C(=O)NC1CCCCC1)N(Cc1ccco1)C(=O)c1cnccn1 (centres unmarked),-11.3
2,CCn1c(=O)c(C(=O)CN2CCN(Cc3ccc4c(c3)OCO4)CC2)c(N)n(Cc2ccccc2)c1=O,-72
3,Cc1ccc(/C=N/NC(=O)CSc2nc3ccccc3n2Cc2ccccc2)o1,-33.9
4,Cc1ccc2nc(SCc3nnc(-c4ccccc4Br)o3)[nH]c2c1,-6.41
5,CN(C)C(C)(C)C#CCCCCC#CC(C)(C)N(C)C,16.5
6,Cn1c(-c2ccc(Br)cc2)cnc1NCc1ccc(C#N)cc1.O=C(O)C(=O)O,-76.6
7,CN1CCN(C(=O)CCN2C(=O)/C(=C/c3ccccc3Cl)SC2=S)CC1,9.65
8,COc1cc(NC(=O)c2c(-c3ccccc3Cl)noc2C)c2ncccc2c1,25.5
9,CCN(CC)S(=O)(=O)c1ccc(N2CCCC2)c(NC(=O)c2ccncc2)c1,-22.6
10,Cl.Clc1ccccc1CN1CCN(/N=C/c2ccncc2)CC1,-24.3
11,O=C1COc2ccc(C(=O)CSc3nnc(NCc4ccccc4)s3)cc2N1,-9.48
12,Cc1ccc(NC(=O)c2cccc(N3C(=O)CCC3=O)c2)nc1,3.86
13,CCOC(=O)C1=C(C)N=c2s/c(=C\c3ccc(OCC(=O)O)cc3)c(=O)n2C1c1ccccc1OC (centres unmarked),12.8
14,CN(C)c1ccc(/C=C2\CC3C4CC=C5CC(O)CCC5(C)C4CCC3(C)C2=O)cc1 (centres unmarked),3.55
15,COc1ccccc1NC(=O)COC(=O)c1ccccc1OCC(=O)Nc1ccc(SC(F)F)cc1,1.67
16,COc1cc(OC)cc(-c2nnc(SCc3cccc(C(=O)O)c3)o2)c1,8.29
17,COc1ccccc1-c1coc2c(CN3CCN(CCO)CC3)c(O)ccc2c1=O,17.7
18,Cc1nnsc1SCC(=O)O,-0.15
19,CC(=O)c1cccc(NC(=O)C(C)OC(=O)CN2C(=O)NC(C)(C)C2=O)c1 (centres unmarked),23.8
20,Cc1ccc(S(=O)(=O)N2CCN(C)CC2)c2nsnc12,24.1
21,CCc1ccc(NC(=O)Nc2cc(C(=O)O)ccc2N2CC3CC(C2)c2cccc(=O)n2C3)cc1 (centres unmarked),20.4
22,Cc1sc2ncnc(NC3CCN(Cc4ccccc4)CC3)c2c1C,-79.6
23,COc1ccc(N2CCN(C(=O)COc3ccc4ccccc4c3)CC2)cc1,5.36
24,Fc1ccc(SCCc2ccncc2)cc1,-29.9
25,CCN(CC)S(=O)(=O)c1ccc(N2CCOCC2)c(NC(=S)NC(=O)c2ccco2)c1,-66.5
26,COc1ccc(-c2csc3ncnc(N4CCN(C(=O)c5ccco5)CC4)c23)cc1,-75.3
